# Inconclusive results are not listed. Unmarked numbers belong to inactive results. Active and inactive are the calls of the source. The call rests on the fitted dose curve; in most records, active means well fitted cell-killing curve with a large enough effect; inconclusive means small, poorly fitted or top-dose-only effect; inactive means no such curve, though single readings can be large or run the other way.
# Assay: qHTS of pediatric cancer cell lines to identify multiple opportunities for drug repurposing: Primary screen for SJ-GBM2 cells (AID 1347091)
# Conditions: SJ-GBM2 viability, CellTiter-Glo luminescence, 48 h; series mostly up to 46 µM; activity change, negative = cytotoxic: at the top concentration
# Excerpt: Drug repurposing or repositioning has been offered as a strategy for drug development in oncology programs. This approach has special potential for childhood cancers and other rare or orphan diseases, where the expected return on new drug development has been a disincentive to pharmaceuticals.
# In this project we exploit the poly-pharmacology of drugs to discover new indications via phenotypic screening of a panel of 19 well-characterized cell lines derived from solid tumors seen in children and adolescents. The goal is to identify approved drugs with previously unrecognized anticancer properties that has the potential to reveal new mechanisms and biological processes involved in carcinogenesis or drug resistance. We employed a titration-based paradigm (quantitative high-throughput screening or qHTS), where all compounds were tested at multiple concentrations for their effect on cell viability. Concentration-response curves (CRCs) were derived directly from the primary screen, and both potency and efficacy values were used to identify compounds with robust bioactivity profiles. We screened the NIH Chemical Genomics Center (NCGC) Pharmaceutical Collection (NPC) and Mechanism Interrogation Plate (MIPE) small molecule collections of approved and investigational compounds against these cell lines; and measured metabolically active cells after 48 hours of compound treatment as a proxy for cell viability.
# Assay Submitter: Nathalia J. Martinez, National Center for Advancing Translational Sciences, National Institutes of Health, Rockville, MD, USA; email: natalia.martinez@nih.gov
# [1] Shen, M et al. Quantitative high-throughput phenotypic screening of pediatric cancer cell lines identifies multiple opportunities for drug repurposing. Oncotarget 2017 Dec 19;9(4):4758-4772. PMID 29435139.
# The cells were obtained from University of North Carolina (UNC), Pediatric Preclinical Testing Program (PPT), and Coriell Institute (CI).
# qHTS cell viability assay:
# Cells were assayed in growth media at a density of 500-1,000 cells/well. Five microliters of cells were dispensed into 1,536-well, white, solid-bottom, TC-treated plates (Greiner Bio One) using a multidrop dispenser and incubated at 37 degrees C, 5% CO2, under a humidified atmosphere for 5 hours. Twenty-three nanoliters of compounds and controls (neutral control DMSO or positive control bortezomib at final concentration of 2.3 µM) were subsequently transferred by Kalypsys pintool. For primary screens, the MIPE collection was tested at 11-point dilutions (final concentrations range from 0.78 nM to 46 µM) and the NPC collection at 8-point dilutions (final concentrations range from 0.59 nM to 46 µM). Compounds tested in follow-up screens were assayed at 11-point dilutions. Cells were incubated for 48 hours, followed by addition of 3 uL of CellTiter-Glo (Promega). After a 15 min incubation at room temperature, samples were analyzed for luminescence intensity using a ViewLux High-throughput CCD imager equipped with clear filters.
# Potency means the concentration at half of the fitted maximal effect.
Compound,"activity change, negative = cytotoxic",Potency
CC(=O)Nc1c(I)cc(I)c(C(=O)O)c1I,27.4%,–
CC1(C)OC[C@@H](COC(=O)CCc2ccc(OC[C@@H](O)CNCCNC(=O)N3CCOCC3)cc2)O1,4.62%,–
CC(=O)OCC(=O)[C@@]1(O)CC[C@H]2[C@@H]3CCC4=CC(=O)C=C[C@]4(C)[C@H]3[C@@H](O)C[C@@]21C,-3.91%,–
O=C(COc1ccc(Cl)cc1)N1CCN(Cc2ccc3c(c2)OCO3)CC1,-3.89%,–
OC[C@H]1O[C@@H](n2cnc3c(=S)nc[nH]c32)[C@H](O)[C@@H]1O,–,3.76 µM (active)
NC(CS)C(=O)O (stereo not given),12.7%,–
CC(=O)OCC(=O)[C@@]1(O)[C@H](C)C[C@H]2[C@@H]3CCC4=CC(=O)C=C[C@]4(C)[C@@]3(F)[C@@H](O)C[C@@]21C,7.83%,–
CN(C)CC/C=C1/c2ccccc2COc2ccc(CC(=O)O)cc21,11.2%,–
C[C@]12CC[C@H]3[C@@H](CCC4=CC(=O)CC[C@@]43C)[C@@H]1CC[C@@H]2C(=O)CO,-11.7%,–
O=C1c2ccccc2C(=O)C1c1ccccc1,22.9%,–
COc1cc2c(cc1OC)C(C(C(=O)N(CCc1ccc(OC)c(OC)c1OC)CCc1ccc(OC)c(OC)c1OC)c1ccccc1)=NCC2 (stereo not given),-18.1%,–
CC(=O)OCC(=O)NCCCOc1cccc(CN2CCCCC2)c1,1.68%,–
O=C(O)CNC(=O)c1ccccc1,16.8%,–
NCCC(O)(P(=O)(O)O)P(=O)(O)O,16.2%,–
C=CCc1ccc(O)c(OC)c1,11.3%,–
COc1ccc(OC)c(C(O)CNC(=O)CN)c1 (stereo not given),24.2%,–
C[C@H]1[C@H](NC(=O)/C(=N/OC(C)(C)C(=O)O)c2csc(N)n2)C(=O)N1S(=O)(=O)O (stereo in doubt),4.38%,–
COc1cc(C=C2CCC/C(=C\c3ccc(O)c(OC)c3)C2=O)ccc1O,–,23.7 µM (active)
CC(=O)O[C@]1(C(C)=O)CC[C@H]2[C@@H]3C[C@H](C)C4=CC(=O)CC[C@]4(C)[C@H]3CC[C@@]21C,-19.8%,–
Cc1cc(O)c(C(C)C)cc1Cl,25.2%,–

Compound,"activity change, negative = cytotoxic",Potency
CCCCN1CCCC1C(=O)Nc1c(C)cc(C)cc1C (stereo not given),4.14%,–
CCCC(=O)O[C@]1(C(=O)CO)CC[C@H]2[C@@H]3CCC4=CC(=O)CC[C@]4(C)[C@H]3[C@@H](O)C[C@@]21C,-4.54%,–
CCCCc1nc(Cl)c(CO)n1Cc1ccc(-c2ccccc2-c2nn[nH]n2)cc1,7.98%,–
CC(C)(C)CC(C)(C)c1ccc(OCCOCC[N+](C)(C)Cc2ccccc2)cc1,–,21.1 µM (active)
CCOC(=O)/C=C(C)/C=C/C=C(C)/C=C/c1c(C)cc(OC)c(C)c1C,-8.74%,–
COc1cccc(OC)c1C(=O)N[C@@H]1C(=O)N2[C@@H]1SC(C)(C)[C@@H]2C(=O)O,19.7%,–
CCCCCCCCCCCCCCNCCO,13.2%,–
C=C(CC)C(=O)c1ccc(OCC(=O)O)c(Cl)c1Cl,22.9%,–
CCN(CC)C(=O)/C(C#N)=C/c1cc(O)c(O)c([N+](=O)[O-])c1,48.5%,–
c1ccc(OCc2ccc(CCCN3CCOCC3)cc2)cc1,-15.5%,–
CCOC(=O)n1ccn(C)c1=S,12.3%,–
Cc1cccn2c(=O)c(-c3nnn[nH]3)cnc12,10.9% [at 16.1 µM],–
CC(=O)Oc1ccc(C(=C2CCCCC2)c2ccc(OC(C)=O)cc2)cc1,9.02%,–
C[C@@H]1C[C@H]2[C@@H]3C[C@H](F)C4=CC(=O)C(Cl)=C[C@]4(C)[C@@]3(F)[C@@H](O)C[C@]2(C)[C@@]1(O)C(=O)CO,-3.93%,–
CN1CCN(C(c2ccccc2)c2ccccc2)CC1,0.845%,–
Cc1cccc(C)c1NC(=O)CN1CCN(CCCC(c2ccc(F)cc2)c2ccc(F)cc2)CC1,–,21.1 µM (active)
OCc1ccccc1O,29.4%,–
Oc1ccc(O)cc1,9.98%,–
C[C@H](O)C(=O)Nc1c(I)c(C(=O)NC(CO)CO)c(I)c(C(=O)NC(CO)CO)c1I,7.5%,–
CC(C)(CO)[C@@H](O)C(=O)NCCCO,19.2%,–

# Source: PubChem BioAssay (NCATS)
